# In PubChem BioAssay AID588689 (Southern Research Specialized Biocontainment Screening …, 2011):
# Screen size: about 340,000 compounds; about 1,000 (0.29%) were called active. No stated cut-off is given here; in the data, inconclusive means inhibition above about 29% without an active follow-up result; inactive means below that. A selection follows. Results with a measured potency or affinity are listed apart.
# Target: Genome polyprotein (Dengue virus type 2 (strain 16681-PDK53)) (UniProt P29991)
# Sequence (P29991 whole entry, looked up): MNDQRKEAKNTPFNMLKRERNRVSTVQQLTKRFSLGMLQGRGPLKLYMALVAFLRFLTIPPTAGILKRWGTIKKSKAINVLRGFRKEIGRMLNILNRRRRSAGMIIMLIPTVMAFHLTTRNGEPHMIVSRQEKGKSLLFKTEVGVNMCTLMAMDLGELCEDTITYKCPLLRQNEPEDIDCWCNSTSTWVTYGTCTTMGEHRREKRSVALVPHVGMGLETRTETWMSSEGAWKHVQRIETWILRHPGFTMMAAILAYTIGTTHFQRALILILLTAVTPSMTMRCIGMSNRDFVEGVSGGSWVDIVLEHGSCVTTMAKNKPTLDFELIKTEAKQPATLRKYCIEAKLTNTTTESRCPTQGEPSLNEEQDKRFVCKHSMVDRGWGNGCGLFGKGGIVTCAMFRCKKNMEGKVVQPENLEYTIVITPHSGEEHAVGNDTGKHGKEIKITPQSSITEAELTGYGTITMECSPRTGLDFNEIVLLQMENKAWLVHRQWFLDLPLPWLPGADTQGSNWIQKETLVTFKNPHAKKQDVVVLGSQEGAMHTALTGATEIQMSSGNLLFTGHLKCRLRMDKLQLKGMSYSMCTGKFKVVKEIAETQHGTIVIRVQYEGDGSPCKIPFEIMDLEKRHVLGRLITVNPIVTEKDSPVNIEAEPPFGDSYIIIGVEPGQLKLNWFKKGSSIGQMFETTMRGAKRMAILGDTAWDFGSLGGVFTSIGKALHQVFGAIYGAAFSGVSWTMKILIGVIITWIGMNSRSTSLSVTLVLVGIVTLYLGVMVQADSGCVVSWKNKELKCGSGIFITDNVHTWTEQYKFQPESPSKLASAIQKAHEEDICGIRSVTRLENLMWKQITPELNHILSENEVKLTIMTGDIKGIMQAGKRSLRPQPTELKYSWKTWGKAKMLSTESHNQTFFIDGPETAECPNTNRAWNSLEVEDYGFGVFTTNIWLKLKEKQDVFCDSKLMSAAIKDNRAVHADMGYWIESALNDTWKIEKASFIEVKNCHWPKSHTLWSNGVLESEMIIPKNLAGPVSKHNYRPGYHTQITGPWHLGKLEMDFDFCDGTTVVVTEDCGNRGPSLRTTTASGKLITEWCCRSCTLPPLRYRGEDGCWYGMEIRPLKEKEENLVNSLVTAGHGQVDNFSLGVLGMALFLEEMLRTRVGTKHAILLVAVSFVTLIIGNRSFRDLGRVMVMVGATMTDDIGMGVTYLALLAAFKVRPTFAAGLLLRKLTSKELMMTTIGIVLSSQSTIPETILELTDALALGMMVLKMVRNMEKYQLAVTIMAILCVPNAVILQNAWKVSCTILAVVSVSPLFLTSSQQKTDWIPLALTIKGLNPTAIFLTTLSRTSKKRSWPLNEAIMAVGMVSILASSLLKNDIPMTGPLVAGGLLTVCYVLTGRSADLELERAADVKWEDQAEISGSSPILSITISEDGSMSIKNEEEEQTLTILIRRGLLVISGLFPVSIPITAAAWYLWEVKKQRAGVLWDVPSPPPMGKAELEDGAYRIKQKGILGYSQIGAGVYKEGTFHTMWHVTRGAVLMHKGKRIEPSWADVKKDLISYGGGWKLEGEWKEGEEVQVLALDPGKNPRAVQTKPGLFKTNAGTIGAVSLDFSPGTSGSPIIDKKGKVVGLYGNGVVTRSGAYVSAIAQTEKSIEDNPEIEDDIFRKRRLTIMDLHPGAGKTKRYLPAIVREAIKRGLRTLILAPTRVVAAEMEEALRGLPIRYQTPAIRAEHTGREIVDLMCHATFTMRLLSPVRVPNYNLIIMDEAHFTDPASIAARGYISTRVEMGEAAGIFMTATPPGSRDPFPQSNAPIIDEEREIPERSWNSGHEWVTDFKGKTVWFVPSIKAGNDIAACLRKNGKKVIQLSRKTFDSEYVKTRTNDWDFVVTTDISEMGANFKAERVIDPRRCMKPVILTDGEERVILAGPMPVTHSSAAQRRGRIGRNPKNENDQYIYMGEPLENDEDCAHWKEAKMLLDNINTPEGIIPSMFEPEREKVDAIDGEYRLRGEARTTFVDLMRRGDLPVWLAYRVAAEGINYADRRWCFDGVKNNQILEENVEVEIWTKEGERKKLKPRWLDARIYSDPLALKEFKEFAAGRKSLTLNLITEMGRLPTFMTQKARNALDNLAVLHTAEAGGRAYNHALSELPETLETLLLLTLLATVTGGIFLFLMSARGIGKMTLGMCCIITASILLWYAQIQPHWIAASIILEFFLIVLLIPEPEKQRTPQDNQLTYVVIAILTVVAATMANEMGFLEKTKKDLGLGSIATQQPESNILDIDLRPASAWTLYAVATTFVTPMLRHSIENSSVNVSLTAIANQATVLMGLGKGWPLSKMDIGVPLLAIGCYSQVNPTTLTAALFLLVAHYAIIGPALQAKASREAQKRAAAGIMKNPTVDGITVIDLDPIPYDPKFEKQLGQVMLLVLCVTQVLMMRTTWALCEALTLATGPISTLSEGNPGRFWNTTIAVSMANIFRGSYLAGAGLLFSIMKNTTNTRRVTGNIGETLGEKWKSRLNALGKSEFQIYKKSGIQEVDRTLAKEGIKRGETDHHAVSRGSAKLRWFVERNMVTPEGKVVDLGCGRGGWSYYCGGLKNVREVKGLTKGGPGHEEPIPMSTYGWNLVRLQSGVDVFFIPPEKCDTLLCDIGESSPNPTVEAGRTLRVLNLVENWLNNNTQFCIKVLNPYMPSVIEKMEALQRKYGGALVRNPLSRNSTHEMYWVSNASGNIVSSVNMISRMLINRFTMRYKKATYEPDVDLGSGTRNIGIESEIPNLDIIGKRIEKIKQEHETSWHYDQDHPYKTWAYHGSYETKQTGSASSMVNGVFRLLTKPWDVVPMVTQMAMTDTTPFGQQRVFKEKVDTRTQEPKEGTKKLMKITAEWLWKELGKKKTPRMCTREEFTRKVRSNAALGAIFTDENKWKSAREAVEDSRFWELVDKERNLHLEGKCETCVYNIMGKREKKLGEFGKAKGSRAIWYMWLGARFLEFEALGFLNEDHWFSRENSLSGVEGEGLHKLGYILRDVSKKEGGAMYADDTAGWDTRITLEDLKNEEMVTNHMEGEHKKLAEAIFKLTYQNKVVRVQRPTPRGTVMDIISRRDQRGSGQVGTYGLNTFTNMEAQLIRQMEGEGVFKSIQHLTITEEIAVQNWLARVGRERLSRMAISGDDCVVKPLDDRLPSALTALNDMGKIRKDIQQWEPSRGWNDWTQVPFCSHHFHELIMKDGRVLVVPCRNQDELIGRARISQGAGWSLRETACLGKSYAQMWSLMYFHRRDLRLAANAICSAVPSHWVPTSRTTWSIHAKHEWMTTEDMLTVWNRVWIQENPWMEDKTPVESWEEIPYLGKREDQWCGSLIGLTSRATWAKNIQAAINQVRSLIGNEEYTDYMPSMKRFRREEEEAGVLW
# Experiment: flavivirus cap methylation enzyme inhibition – biochemical, confirmation dose response, primary screen (AID 588689)
# Details: Dengue-2 NS5 methyltransferase capping enzyme assay, at 25 µM, stronger effect = higher value
# [1] = measured here: pilot screen replicate inhibition
Compound,inhibition,inhibition [1] [%]
COc1ccc(NC(=S)N2CCC(C(=O)c3ccc(C)cc3)CC2)cc1,-11.5% (inactive),–
Cc1ccc(C2=NNC(C(O)C(O)C(O)CO)S2)cc1 (configuration not stated),-8.04% (inactive),–
O=C(CCN1C(=O)/C(=C/c2ccccc2Cl)SC1=S)NNC(=O)c1ccccc1O,-5.13% (inactive),–
O=C(CCN1C(=O)S/C(=C/c2ccccc2)C1=O)Nc1ccc(C(=O)O)c(O)c1,25.9% (inactive),–
O=C(CCN1C(=O)/C(=C\C=C\c2ccccc2)SC1=S)Nc1ccc(C(=O)O)cc1,9.75% (inactive),–
O=C(CCN1C(=O)S/C(=C/c2ccc(F)cc2)C1=O)Nc1ccc(O)c(C(=O)O)c1,19.6% (inactive),–
O=C(CCN1C(=O)/C(=C/c2cccs2)SC1=S)Nc1ccc(C(=O)O)c(O)c1,15% (inactive),–
O=C(CCN1C(=O)/C(=C/c2ccccc2Cl)SC1=S)Nc1ccccn1,1.55% (inactive),–
COc1ccccc1/C=C1\SC(=S)N(CCC(=O)Nc2ccc(C(=O)O)c(O)c2)C1=O,19.8% (inactive),–
O=C(CN1C(=O)S/C(=C\C=C\c2ccccc2)C1=O)Nc1ccccc1C(=O)O,24.3% (inactive),–
CCN(Cc1nc2cc(Cl)ccc2c(=O)[nH]1)C(=O)c1cccc(NC(=O)c2cccs2)c1,-6.19% (inactive),–
Cc1ccc(NC(=O)CCC(=O)c2ccccc2)cc1,-17.5% (inactive),–
Cc1ccc(S(=O)(=O)NCCN2CCOCC2)c(C)c1C,3.68% (inactive),–
O=C(Cc1ccc(Cl)cc1)N1CCC2(CC1)NCCc1[nH]cnc12,-10.7% (inactive),–
Cc1cc(NC(=O)CCC(=O)N(c2ccc(F)cc2)C(C(=O)NC2CCCC2)c2cccnc2)no1 (configuration not stated),6.51% (inactive),–
O=C(CCCN1C(=O)/C(=C/c2ccc3c(c2)OCO3)SC1=S)Nc1cccc(C(=O)O)c1,0.32% (inactive),–
O=C(CCN1C(=O)/C(=C/c2ccc3c(c2)OCO3)SC1=S)Nc1ccccc1,2.89% (inactive),–
CC(C)c1ccc(C2N3CC4([N+](=O)[O-])CN2CC([N+](=O)[O-])(C3)C4(C)C)cc1 (configuration not stated),-2.65% (inactive),–
COc1ccc2c(c1)C(=O)N(c1ccccc1OC)C(=O)C2,0.7% (inactive),–
COc1ccc(C=O)cc1CN1C(=O)c2ccccc2C1=O,5.3% (inactive),–
COc1ccc(/C=C2\C(=O)NC(=O)c3ccccc32)cc1OC,25.5% (inactive),–
COc1ccc(C)cc1CN1C(=O)c2ccccc2C1=O,-12.4% (inactive),–

Compound,inhibition,inhibition [1] [%]
COc1ccccc1N1C(=O)Cc2ccccc2C1=O,1.63% (inactive),–
COc1ccc(/C=C2/NC(=O)N(Cc3ccccc3F)C2=O)cc1OC,0.77% (inactive),–
O=c1cc(Cl)[nH]c(=O)n1Cc1ccc(F)cc1,-9.54% (inactive),–
Cc1cc(C)cc(NC(=O)c2ccc(NC(=O)c3ccco3)cc2)c1,-0.32% (inactive),–
N#CCC(=O)Nc1ccc(C(=O)NNC(=O)CCN2CCN(c3ccccc3)CC2)cc1,-13.1% (inactive),–
CCC[C@@H](CN1CCC[C@H]1CN1C(N)=NC[C@H]1CC(C)C)N1C[C@@H](Cc2ccccc2)N(CCCC2CCCC2)C1=N,-0.66% (inactive),-1.83
CC(CN1CCN(Cc2ccccc2)CC1)OC(=O)c1ccco1 (configuration not stated),2.3% (inactive),–
O=C(O)C/C(=C\c1ccc(N2CCOCC2)c([N+](=O)[O-])c1)c1nc2ccccc2s1,6.96% (inactive),–
CN(c1ccccc1)c1ccc(/C=C(\CCC(=O)O)c2nc3ccccc3s2)cc1[N+](=O)[O-],26.1% (inactive),–
O=C(O)CC/C(=C\c1ccc(N2CCOCC2)c([N+](=O)[O-])c1)c1nc2ccccc2s1,24% (inactive),–
Cc1ccc(/C=C(\CCC(=O)O)c2nc3ccccc3s2)cc1[N+](=O)[O-],13.8% (inactive),–
COc1ccc(NC(=O)C2CCCCN2S(=O)(=O)c2ccc(F)cc2)cc1 (configuration not stated),-2.91% (inactive),–
Cc1csc2nc(=O)c3ccccc3n12,-0.7% (inactive),–
Oc1c(Cl)cc(Cl)cc1CNc1nc2ccccc2[nH]1,-17.7% (inactive),–
Cc1cccc(NCc2cc(Cl)cc(Cl)c2O)n1,-2.76% (inactive),–
O=C(CSc1nnc2scc(-c3ccccc3)n12)NCc1ccc2c(c1)OCO2,-2.59% (inactive),–
Nc1c(Cl)cc2c(c1Oc1ccccc1)C(=O)c1ccccc1C2=O,0% (inactive),–
NC1=C(Cl)C(=O)c2ccccc2C1=O,-5.02% (inactive),–
Cc1cc(C)n(CC(=O)NNC(=O)COc2ccc(Cl)cc2Cl)n1,-9.01% (inactive),–
COc1ccc2c(c1)[nH]c1c(=O)n(CCN3CCOCC3)cnc12,-4.77% (inactive),–
O=C(CN(C(=O)Cn1nnc(-c2ccc(F)cc2)n1)c1ccc(F)cc1)NC1CCCC1,-4.85% (inactive),–
O=C(NCc1cccs1)c1nc2c(nnn2Cc2ccc(F)cc2)c(=O)[nH]1,-3.42% (inactive),–

Compound,inhibition,inhibition [1] [%]
O=C(NCc1ccco1)c1nc2c(nnn2Cc2ccccc2Cl)c(=O)[nH]1,-1.35% (inactive),–
COc1cc(/C=C2\SC(=O)N(c3ccc(Cl)cc3)C2=O)cc([N+](=O)[O-])c1O,3.7% (inactive),–
COc1cc(/C=C2\SC(=O)N(Cc3ccc(F)cc3)C2=O)cc([N+](=O)[O-])c1O,14.6% (inactive),–
CC(C)c1ccc(CCNC(=O)CCNS(=O)(=O)c2ccc(Br)cc2)cc1,2.95% (inactive),–
CC1CCCN(CCCOc2ccc(Br)cc2Cl)C1 (configuration not stated),-5.92% (inactive),–
C=CCn1c(SCC(=O)c2[nH]c(C)c(C(=O)OCC)c2C)nc2scc(-c3ccccc3)c2c1=O,0.73% (inactive),–
CCC1Nc2ccccc2-c2nnc(SC)nc2O1 (configuration not stated),6.45% (inactive),–
O=c1cc(-c2ccccc2)nc(SCc2ccccc2F)[nH]1,-2.34% (inactive),–
Nc1ccccc1-c1nnc(SCc2ccccc2F)[nH]c1=O,2.71% (inactive),–
CCSc1nnc2c(n1)OC1(CCCC1)Nc1ccccc1-2,-4.17% (inactive),–
Cc1[nH]c(C)c(S(=O)(=O)N(Cc2ccccc2)C(C)C)c1C(=O)N1CCCC1,-0.98% (inactive),–
COc1ccc(S(=O)(=O)N2CCN(C(=O)CCOc3ccccc3)CC2)cc1OC,4.1% (inactive),–
O=C(O)C1CCC(NSc2ccccc2[N+](=O)[O-])CC1 (configuration not stated),7.73% (inactive),–
Cc1ccc2c(c1C)NC(C(=O)O)C1CC=CC21 (configuration not stated),9.74% (inactive),–
O=C(O)c1ccccc1NSc1ccccc1[N+](=O)[O-],21.6% (inactive),–
CCN(CC(=O)Nc1ccc(NC(C)=O)cc1)C(=O)c1ccc(NC2CC2)c([N+](=O)[O-])c1,-1.48% (inactive),–
CCN(CC(=O)Nc1ccc(NC(C)=O)cc1)C(=O)c1ccc(N2CCC(C)CC2)c([N+](=O)[O-])c1,-0.77% (inactive),–
O=C(O)c1cccc2c1-c1c(cccc1[N+](=O)[O-])C2,-1.17% (inactive),–
Cc1occc1C(=O)NNC(=O)COc1ccc(Br)cc1Br,-1.83% (inactive),–
CCNC(=O)C1CCCN(c2nc(C)cc(C)n2)C1 (configuration not stated),3.17% (inactive),–
Cc1nn(C(=O)c2ccc3c(c2)OCO3)c(N)c1-c1ccccc1,-2.78% (inactive),–
CCc1ccc(/C=C2\SC(=S)N(CCCC(=O)Nc3nccs3)C2=O)cc1,5.18% (inactive),–

Compound,inhibition,inhibition [1] [%]
COc1ccc(C(=O)Cn2c(C(C)=O)nc3ccccc32)cc1,-4.63% (inactive),–
COc1ccc(N2CCN(C(=O)CC3NC4CCCCC4NC3=O)CC2)cc1 (configuration not stated),4.8% (inactive),-0.61
CCC(Oc1ccccc1)C(=O)N1CCN(S(=O)(=O)c2ccccc2)CC1 (configuration not stated),-3.63% (inactive),–
Cc1cccc(C)c1N(CC(=O)NCc1ccco1)C(=O)CNS(=O)(=O)c1ccc(F)cc1,-7.48% (inactive),–
CC1(C)C(=O)C2(CCCCC2)C(=O)OC1c1ccc(O)cc1 (configuration not stated),5.67% (inactive),–
Cc1cc(=O)oc2c(CN3CCN(CCO)CC3)c(O)ccc12,-1.72% (inactive),–
O=S(=O)(c1ccc(Br)cc1Cl)N1CCN(CCO)CC1,0.74% (inactive),–
O=[N+]([O-])c1ccc(N2CCN(CCOCCO)CC2)c([N+](=O)[O-])c1,-3.06% (inactive),–
OCCOCCN1CCN(C(=S)Nc2ccccc2)CC1,-12.4% (inactive),–
Cc1noc(C)c1C(=O)OCC(=O)N1CCc2ccccc21,-4.42% (inactive),–
CN(C(=O)c1ccc(NC(=O)Cc2ccc(NC(=O)C3CCCN(C(=O)C4CCC4)C3)cc2)cc1)C1CC1 (configuration not stated),-5.79% (inactive),–
Cc1ccc(NC(=O)CSc2nncs2)cc1Cl,-5.19% (inactive),–
O=C(c1ccc(F)cc1F)N1CCCc2ccccc21,-15% (inactive),–
Cc1ccccc1C(=O)Nc1ccc(S(=O)(=O)Nc2onc(C)c2C)cc1,-6.85% (inactive),–
Cc1noc(NS(=O)(=O)c2ccc(NC(=O)c3cc(F)c(F)c(F)c3F)cc2)c1C,8.65% (inactive),–
Cc1noc(NS(=O)(=O)c2ccc(NC(=O)c3ccc(F)cc3)cc2)c1C,11.3% (inactive),–
Cc1noc(NS(=O)(=O)c2ccc(NC(=O)c3cccc(S(=O)(=O)Nc4ccccc4F)c3)cc2)c1C,-5.34% (inactive),–
CC(=O)C1=C(O)C(=O)N(Cc2ccccc2)C1c1ccc(N(C)C)cc1 (configuration not stated),-5.27% (inactive),-5.49
CC(C1CC1)N(Cc1ccccc1)C(=O)NC(=O)c1cccc(F)c1 (configuration not stated),-0.76% (inactive),–
O=C(CN1C(=O)C2CC=CCC2C1=O)Nc1cc(C(F)(F)F)ccc1N1CCCC1 (configuration not stated),4.32% (inactive),–
CC1(C)CC[C@]2(C(=O)O[C@@H]3OC(CO)[C@@H](O)[C@H](O)[C@H]3O)CC[C@]3(C)C(=CCC4[C@@]5(C)CC[C@H](O[C@@H]6OC(C(=O)O)[C@@H](O)[C@H](O)[C@H]6O)C(C)(C)C5CC[C@]43C)[C@@H]2C1 (some centres not stated),20.2% (inactive),2.42
CC1(C)CC[C@]2(C(=O)O[C@@H]3O[C@H](CO)[C@@H](O)[C@H](O)[C@H]3O)CC[C@]3(C)C(=CCC4[C@@]5(C)CC[C@H](O[C@@H]6O[C@H](C(=O)O)[C@@H](O[C@H]7OC[C@@H](O)[C@@H](O)[C@@H]7O)[C@H](O)[C@H]6O)C(C)(C)C5CC[C@]43C)[C@@H]2C1 (some centres not stated),-9.97% (inactive),–
